Legend:
[1] = molecular target: Mitogen-activated protein kinase 10 (Homo sapiens) (UniProt P53779); settings: at 10 µM
[2] = molecular target: Vascular endothelial growth factor receptor 2 (Homo sapiens) (UniProt P35968); settings: at 1 µM
[3] = molecular target: Vascular endothelial growth factor receptor 2 (Homo sapiens) (UniProt P35968); settings: at 10 µM
[4] = molecular target: LIM domain kinase 1 (Homo sapiens) (UniProt P53667); settings: at 1 µM
[5] = molecular target: LIM domain kinase 1 (Homo sapiens) (UniProt P53667); settings: at 10 µM
[6] = molecular target: T1, Serine/threonine-protein kinase STK11 (Homo sapiens) (UniProt Q15831); settings: at 1 µM
T1 sequence (whole entry): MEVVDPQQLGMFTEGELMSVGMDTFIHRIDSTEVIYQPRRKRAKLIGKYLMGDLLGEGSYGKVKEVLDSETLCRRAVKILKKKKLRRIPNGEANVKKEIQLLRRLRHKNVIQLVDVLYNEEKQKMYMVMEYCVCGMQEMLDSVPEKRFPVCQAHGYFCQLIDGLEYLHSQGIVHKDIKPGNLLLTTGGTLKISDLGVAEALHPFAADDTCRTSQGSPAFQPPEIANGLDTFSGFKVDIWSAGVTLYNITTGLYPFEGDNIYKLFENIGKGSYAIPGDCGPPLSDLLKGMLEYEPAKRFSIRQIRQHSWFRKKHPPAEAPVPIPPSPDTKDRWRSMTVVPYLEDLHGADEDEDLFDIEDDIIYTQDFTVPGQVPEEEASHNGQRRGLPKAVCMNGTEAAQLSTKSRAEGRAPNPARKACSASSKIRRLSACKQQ

[7] = molecular target: T1, Serine/threonine-protein kinase STK11 (Homo sapiens); settings: at 10 µM
[8] = molecular target: Serine/threonine-protein kinase 10 (Homo sapiens) (UniProt O94804); settings: at 1 µM
[9] = molecular target: Serine/threonine-protein kinase 10 (Homo sapiens) (UniProt O94804); settings: at 10 µM
[10] = molecular target: Tyrosine-protein kinase Lck (Homo sapiens) (UniProt P06239); settings: at 1 µM
[11] = molecular target: Tyrosine-protein kinase Lck (Homo sapiens) (UniProt P06239); settings: at 10 µM
[12] = molecular target: Tyrosine-protein kinase Lck (Homo sapiens) (UniProt P06239); settings: at 1 µM; remark: listed apart in the source
[13] = molecular target: Tyrosine-protein kinase Lck (Homo sapiens) (UniProt P06239); settings: at 10 µM; remark: listed apart in the source
[14] = molecular target: Tyrosine-protein kinase Lyn (Homo sapiens) (UniProt P07948); settings: at 1 µM
[15] = molecular target: Tyrosine-protein kinase Lyn (Homo sapiens) (UniProt P07948); settings: at 10 µM
[16] = molecular target: Mitogen-activated protein kinase 3 (Homo sapiens) (UniProt P27361); settings: at 1 µM
[17] = molecular target: Mitogen-activated protein kinase 3 (Homo sapiens) (UniProt P27361); settings: at 10 µM
[18] = molecular target: Mitogen-activated protein kinase 1 (Homo sapiens) (UniProt P28482); settings: at 1 µM
[19] = molecular target: Mitogen-activated protein kinase 1 (Homo sapiens) (UniProt P28482); settings: at 10 µM
[20] = molecular target: MAP kinase-activated protein kinase 2 (Homo sapiens) (UniProt P49137); settings: at 1 µM
MAP kinase-activated protein kinase 2 (Homo sapiens), sequence (P49137 whole entry, looked up): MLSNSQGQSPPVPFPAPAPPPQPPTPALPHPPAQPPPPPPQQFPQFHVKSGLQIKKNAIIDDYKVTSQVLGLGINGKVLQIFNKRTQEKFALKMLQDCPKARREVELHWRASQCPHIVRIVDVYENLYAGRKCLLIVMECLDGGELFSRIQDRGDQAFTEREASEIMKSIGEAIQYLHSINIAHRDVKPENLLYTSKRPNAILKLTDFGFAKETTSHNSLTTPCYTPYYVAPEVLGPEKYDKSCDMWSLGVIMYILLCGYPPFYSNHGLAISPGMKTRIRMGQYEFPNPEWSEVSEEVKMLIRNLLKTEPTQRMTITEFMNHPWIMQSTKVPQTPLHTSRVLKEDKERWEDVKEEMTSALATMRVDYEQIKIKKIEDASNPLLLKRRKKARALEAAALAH

LIM domain kinase 1 (Homo sapiens), sequence (P53667 whole entry, looked up, the tested form may be a part): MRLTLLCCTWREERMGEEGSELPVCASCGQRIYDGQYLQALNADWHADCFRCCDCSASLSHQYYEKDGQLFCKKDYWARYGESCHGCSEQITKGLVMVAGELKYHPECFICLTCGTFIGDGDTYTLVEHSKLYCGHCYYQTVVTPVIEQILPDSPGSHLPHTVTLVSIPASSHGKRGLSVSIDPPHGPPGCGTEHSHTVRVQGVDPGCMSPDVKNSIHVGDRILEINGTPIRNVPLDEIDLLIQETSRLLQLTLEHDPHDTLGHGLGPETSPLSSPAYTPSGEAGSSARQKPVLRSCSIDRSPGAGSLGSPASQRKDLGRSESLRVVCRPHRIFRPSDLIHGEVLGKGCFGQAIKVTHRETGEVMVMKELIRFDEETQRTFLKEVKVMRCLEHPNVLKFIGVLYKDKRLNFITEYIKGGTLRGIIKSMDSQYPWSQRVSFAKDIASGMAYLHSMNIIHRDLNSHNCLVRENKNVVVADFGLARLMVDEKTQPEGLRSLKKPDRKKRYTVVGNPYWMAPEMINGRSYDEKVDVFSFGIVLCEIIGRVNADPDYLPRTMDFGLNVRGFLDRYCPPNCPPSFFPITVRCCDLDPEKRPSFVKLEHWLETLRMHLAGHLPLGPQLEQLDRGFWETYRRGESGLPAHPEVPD
Vascular endothelial growth factor receptor 2 (Homo sapiens), sequence (P35968 whole entry, the tested form may be a part): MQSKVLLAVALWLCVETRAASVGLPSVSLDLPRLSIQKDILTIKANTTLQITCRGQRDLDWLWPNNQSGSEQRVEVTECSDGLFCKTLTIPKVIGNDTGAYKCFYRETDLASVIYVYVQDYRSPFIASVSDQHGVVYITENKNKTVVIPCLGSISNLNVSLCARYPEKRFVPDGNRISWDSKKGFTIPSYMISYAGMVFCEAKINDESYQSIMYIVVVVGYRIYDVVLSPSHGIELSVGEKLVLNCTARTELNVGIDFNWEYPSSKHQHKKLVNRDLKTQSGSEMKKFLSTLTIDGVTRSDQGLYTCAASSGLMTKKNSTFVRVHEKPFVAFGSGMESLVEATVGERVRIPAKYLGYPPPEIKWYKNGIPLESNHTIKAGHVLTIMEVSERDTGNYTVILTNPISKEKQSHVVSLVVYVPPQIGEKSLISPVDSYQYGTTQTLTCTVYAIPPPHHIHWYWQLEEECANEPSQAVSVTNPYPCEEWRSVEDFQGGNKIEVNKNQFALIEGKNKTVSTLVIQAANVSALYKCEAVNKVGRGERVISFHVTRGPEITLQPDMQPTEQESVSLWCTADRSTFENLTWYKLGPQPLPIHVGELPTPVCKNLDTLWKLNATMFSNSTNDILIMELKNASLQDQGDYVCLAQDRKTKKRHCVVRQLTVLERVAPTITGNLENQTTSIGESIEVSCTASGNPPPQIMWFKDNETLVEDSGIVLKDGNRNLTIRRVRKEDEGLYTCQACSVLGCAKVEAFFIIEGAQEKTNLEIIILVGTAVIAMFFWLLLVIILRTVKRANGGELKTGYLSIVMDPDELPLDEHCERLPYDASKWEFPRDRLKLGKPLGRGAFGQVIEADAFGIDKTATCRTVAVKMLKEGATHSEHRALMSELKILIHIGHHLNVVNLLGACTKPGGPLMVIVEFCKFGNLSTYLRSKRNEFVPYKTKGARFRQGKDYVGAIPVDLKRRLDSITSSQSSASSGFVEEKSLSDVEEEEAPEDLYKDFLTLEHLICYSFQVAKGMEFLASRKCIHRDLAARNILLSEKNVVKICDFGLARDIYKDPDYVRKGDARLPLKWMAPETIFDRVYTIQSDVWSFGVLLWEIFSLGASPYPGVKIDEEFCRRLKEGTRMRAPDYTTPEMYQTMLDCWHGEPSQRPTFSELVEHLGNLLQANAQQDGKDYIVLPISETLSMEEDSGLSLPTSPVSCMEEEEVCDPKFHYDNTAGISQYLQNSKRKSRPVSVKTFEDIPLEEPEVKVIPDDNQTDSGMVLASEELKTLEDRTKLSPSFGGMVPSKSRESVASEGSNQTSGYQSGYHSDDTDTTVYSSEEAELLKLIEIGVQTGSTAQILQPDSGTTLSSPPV
Tyrosine-protein kinase Lyn (Homo sapiens), sequence (P07948 2-512 limits assumed): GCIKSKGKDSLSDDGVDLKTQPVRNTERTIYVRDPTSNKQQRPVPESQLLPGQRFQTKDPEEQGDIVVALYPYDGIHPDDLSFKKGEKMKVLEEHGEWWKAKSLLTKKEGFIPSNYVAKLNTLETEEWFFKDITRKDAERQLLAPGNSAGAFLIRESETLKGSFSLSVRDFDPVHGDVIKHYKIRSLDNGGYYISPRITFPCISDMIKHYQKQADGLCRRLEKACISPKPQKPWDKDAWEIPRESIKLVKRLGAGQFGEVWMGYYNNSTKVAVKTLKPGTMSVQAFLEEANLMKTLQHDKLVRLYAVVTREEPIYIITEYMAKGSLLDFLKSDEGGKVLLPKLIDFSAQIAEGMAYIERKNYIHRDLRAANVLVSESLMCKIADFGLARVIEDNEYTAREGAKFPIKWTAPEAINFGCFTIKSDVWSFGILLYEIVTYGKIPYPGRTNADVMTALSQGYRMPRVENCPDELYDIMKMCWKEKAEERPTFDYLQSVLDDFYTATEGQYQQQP
Mitogen-activated protein kinase 10 (Homo sapiens), sequence (P53779 whole entry): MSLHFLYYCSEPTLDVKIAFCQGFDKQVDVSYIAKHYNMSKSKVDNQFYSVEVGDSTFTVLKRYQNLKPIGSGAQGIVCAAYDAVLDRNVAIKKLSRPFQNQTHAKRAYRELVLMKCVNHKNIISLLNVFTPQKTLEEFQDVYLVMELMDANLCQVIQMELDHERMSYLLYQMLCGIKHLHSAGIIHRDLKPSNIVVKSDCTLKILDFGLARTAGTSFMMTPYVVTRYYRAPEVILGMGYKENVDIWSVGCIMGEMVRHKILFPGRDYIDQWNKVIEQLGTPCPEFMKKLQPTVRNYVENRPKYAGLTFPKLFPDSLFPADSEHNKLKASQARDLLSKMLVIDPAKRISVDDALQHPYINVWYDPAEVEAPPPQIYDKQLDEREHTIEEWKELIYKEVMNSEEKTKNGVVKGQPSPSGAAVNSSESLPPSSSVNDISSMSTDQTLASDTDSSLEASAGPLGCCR
Serine/threonine-protein kinase 10 (Homo sapiens), sequence (O94804 whole entry, looked up): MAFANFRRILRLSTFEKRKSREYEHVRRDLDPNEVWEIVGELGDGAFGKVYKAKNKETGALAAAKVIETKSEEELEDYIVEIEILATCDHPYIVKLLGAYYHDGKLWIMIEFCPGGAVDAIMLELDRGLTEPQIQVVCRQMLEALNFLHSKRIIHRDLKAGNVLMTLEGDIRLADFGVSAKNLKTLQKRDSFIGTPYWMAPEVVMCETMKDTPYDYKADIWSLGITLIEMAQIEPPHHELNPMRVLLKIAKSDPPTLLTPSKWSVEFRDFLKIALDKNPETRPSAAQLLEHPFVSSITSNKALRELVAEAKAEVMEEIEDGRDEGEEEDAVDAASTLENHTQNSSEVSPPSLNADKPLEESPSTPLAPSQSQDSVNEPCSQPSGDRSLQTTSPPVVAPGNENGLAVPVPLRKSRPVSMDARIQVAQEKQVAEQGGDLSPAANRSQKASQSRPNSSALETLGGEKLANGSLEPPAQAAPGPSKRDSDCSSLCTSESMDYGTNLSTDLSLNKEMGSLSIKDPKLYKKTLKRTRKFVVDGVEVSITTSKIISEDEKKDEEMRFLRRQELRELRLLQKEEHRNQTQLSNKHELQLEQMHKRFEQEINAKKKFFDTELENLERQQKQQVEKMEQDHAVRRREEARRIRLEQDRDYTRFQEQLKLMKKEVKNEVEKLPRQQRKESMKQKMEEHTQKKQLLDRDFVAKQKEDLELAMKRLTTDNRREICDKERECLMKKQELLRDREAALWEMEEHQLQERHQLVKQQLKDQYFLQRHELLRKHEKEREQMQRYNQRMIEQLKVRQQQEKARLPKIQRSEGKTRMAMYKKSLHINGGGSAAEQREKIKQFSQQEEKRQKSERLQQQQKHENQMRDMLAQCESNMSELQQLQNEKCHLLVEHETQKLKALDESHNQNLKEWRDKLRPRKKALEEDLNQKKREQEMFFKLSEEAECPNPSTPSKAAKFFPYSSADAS
Mitogen-activated protein kinase 1 (Homo sapiens), sequence (P28482 whole entry): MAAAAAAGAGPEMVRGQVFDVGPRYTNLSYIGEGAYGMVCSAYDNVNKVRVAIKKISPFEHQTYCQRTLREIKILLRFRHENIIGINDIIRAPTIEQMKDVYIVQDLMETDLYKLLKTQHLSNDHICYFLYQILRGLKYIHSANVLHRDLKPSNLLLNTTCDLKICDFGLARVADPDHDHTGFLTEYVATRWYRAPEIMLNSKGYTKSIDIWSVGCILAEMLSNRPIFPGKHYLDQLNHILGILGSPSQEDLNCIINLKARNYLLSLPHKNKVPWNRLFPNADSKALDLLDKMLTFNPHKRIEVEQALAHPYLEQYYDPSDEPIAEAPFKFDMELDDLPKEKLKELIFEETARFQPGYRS

SMILES	residual activity [1] [%]	residual activity [2] [%]	residual activity [3] [%]	residual activity [4] [%]	residual activity [5] [%]	residual activity [6] [%]	residual activity [7] [%]	residual activity [8] [%]	residual activity [9] [%]	residual activity [10] [%]	residual activity [11] [%]	residual activity [12] [%]	residual activity [13] [%]	residual activity [14] [%]	residual activity [15] [%]	residual activity [16] [%]	residual activity [17] [%]	residual activity [18] [%]	residual activity [19] [%]	residual activity [20] [%]
NC(=O)c1ccc2[nH]c(-c3ccc(Oc4ccc(Cl)cc4)cc3)nc2c1	98	84	43	93	55	103	94	83	58	83	72	105	102	91	88	99	99	102	99	103
O=C(O)c1ccc2c3c1cccc3c(=O)n1c3ccccc3nc21	34	41	56	101	89	107	95	60	39	83	109	95	79	96	87	117	77	123	96	86
Oc1n[nH]c2nnc(-c3c(-c4ccccc4)nn4ccccc34)cc12	43	93	89	77	87	91	96	100	79	88	82	90	71	71	68	92	93	101	105	82
O=C1Nc2cc(Br)ccc2/C1=C1/Nc2ccccc2/C1=N\O	16	3	2	33	49	99	81	72	69	2	10	1	19	4	1	102	80	108	106	96
CCC(=O)Nc1ccc2ncnc(Nc3cccc(Br)c3)c2c1	37	95	75	97	76	96	96	50	33	79	67	77	75	28	5	83	85	93	94	88
COc1cc2ncnc(N3CCN(C(=O)Nc4ccc(Oc5ccccc5)cc4)CC3)c2cc1OC	89	80	38	54	14	99	89	90	85	98	59	92	68	98	100	76	95	106	105	99
CC(C)n1cnc2/c(=N/c3cccc(Cl)c3)nc(NCCO)[nH]c21	60	85	53	96	80	96	81	89	47	48	37	86	40	20	2	92	77	117	78	91
N#C/C(=C(\N)Sc1ccc(N)cc1)c1ccccc1C(F)(F)F	83	97	97	91	85	105	93	69	83	83	103	110	74	65	67	95	114	104	90	70
COc1cc2ncnc(Nc3ccc(O)c(Br)c3)c2cc1OC	13	30	4	78	49	106	97	17	8	27	7	21	10	7	-2	68	45	98	75	106
O=c1c2ccccc2[nH]c(=S)n1CCN1CCC(=C(c2ccc(F)cc2)c2ccc(F)cc2)CC1	54	103	90	119	93	123	128	107	97	144	107	83	65	83	46	88	61	103	80	97
Cn1cc(/C=C2\C(=O)Nc3ccc(S(N)(=O)=O)cc32)c2ccccc21	40	28	7	101	53	103	100	45	7	20	14	30	34	10	1	85	90	106	103	83
CC#CC(=O)Nc1cc2c(Nc3ccc(F)c(Cl)c3)ncnc2cn1	61	107	86	100	91	102	98	96	86	105	71	97	84	78	51	100	88	101	103	89
COc1ccc(CNc2nc(N(CCO)CCO)nc3c2ncn3C(C)C)cc1	70	79	74	90	88	126	73	101	88	62	77	104	79	74	78	91	87	123	87	96
CNc1cc2c(Nc3cccc(Br)c3)ncnc2cn1	60	85	40	102	43	99	95	27	10	87	19	73	79	10	5	86	95	102	96	119

Reference: ChEMBL document CHEMBL2218924, “A broad activity screen in support of a chemogenomic map for kinase signalling research and drug discovery” (Biochem J, 2013)
